According to PubChem BioAssay AID504847 (National Center for Advancing Translational Sciences (NCATS), 2011):
Out of some 400,000 compounds screened, about 3,700 (0.93%) were called active. Roughly 3% stayed inconclusive and do not appear here. What follows is part of a selection rich in actives, with near analogues and random picks from the rest. Values without a mark were called inactive. Calls follow the shape of the dose curve; as a rule, active = well fitted inhibition curve with a large enough effect; inconclusive = small, poorly fitted or top-dose-only effect, or another doubt; inactive = no such curve, though single readings can be large or run the other way.

target: Vitamin D3 receptor (Homo sapiens) (UniProt P11473); test: Inhibitors of the vitamin D receptor (VDR): qHTS; details: VDR-SRC2-3 peptide fluorescence polarization, 2 h; max response, negative = inhibition: stronger effect = lower value
In short: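 Signal is fluorescence polarization, reporting how far test compounds block the interaction of VDR with the SRC2-3 coregulator peptide after a 2 h room-temperature incubation.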
% is scaled to controls: 0 for no effect and ±100 for the full control effect; potency is read from the fitted curve at half-maximal effect.

Sequence of Vitamin D3 receptor (Homo sapiens) (P11473 whole entry, looked up): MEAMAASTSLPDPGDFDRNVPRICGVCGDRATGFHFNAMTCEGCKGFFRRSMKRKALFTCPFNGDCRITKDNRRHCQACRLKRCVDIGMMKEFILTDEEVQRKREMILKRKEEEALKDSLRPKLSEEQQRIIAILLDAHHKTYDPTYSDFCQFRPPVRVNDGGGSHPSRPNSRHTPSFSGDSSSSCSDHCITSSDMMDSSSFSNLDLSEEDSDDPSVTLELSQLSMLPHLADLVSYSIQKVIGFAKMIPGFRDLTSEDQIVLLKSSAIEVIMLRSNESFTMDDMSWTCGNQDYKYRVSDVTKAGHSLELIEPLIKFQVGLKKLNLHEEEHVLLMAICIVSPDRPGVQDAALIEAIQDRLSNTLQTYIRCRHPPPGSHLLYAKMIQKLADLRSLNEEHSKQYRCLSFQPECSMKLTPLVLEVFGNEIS

Compound	max response, negative = inhibition	Potency
COc1ccc(-c2cc(=O)oc3cc(OCC(=O)N[C@@H](Cc4c[nH]c5ccccc45)C(=O)O)ccc23)cc1	-24.6%	–
COc1cc(C(=O)NCCS(=O)(=O)N2CCN(c3ccccc3)CC2)cc(OC)c1OC	22.4%	–
Cc1cc(Cl)ccc1OCC(=O)N(Cc1ccc(N(C)C)cc1)C1CCS(=O)(=O)C1 (stereo unspecified)	9.26%	–
CCC1CCCCN1Cc1c(O)ccc2c(=O)c(Oc3ccccc3Cl)c(C(F)(F)F)oc12 (stereo unspecified)	-11.4%	–
O=c1[nH]c2ccccc2s1	1.06%	–
COc1cc(CNC2CCCC2)c(Br)cc1OCc1ccccc1	18.9%	–
O=c1[nH]c2ccccc2n2c(-c3ccccc3)nnc12	–	12.6 µM (active)
COCCn1c(=O)c(-c2cc(F)cc(F)c2)nc2cnc(N3CCNCC3)nc21	-11.9%	–
CCOC(=O)Cc1csc(NC(=O)CSc2nc(C)cc(=O)[nH]2)n1	–	44.7 µM (active)
Cc1cccc(N2CCN(c3ccc(C(=O)O)cc3NC(=O)c3ccccc3F)CC2C)c1 (stereo unspecified)	1.51%	–
COc1cc(C2CC(=O)N3CN(Cc4ccccc4)CSC3=C2C#N)ccc1OCc1ccccc1 (stereo unspecified)	–	22.4 µM (active)
Cc1ccc(-c2nnc3ccc(SCC(N)=O)nn23)cc1	-9.24%	–
CC(C)(C)c1ccc(C(=O)NNC(=O)Cc2ccccc2)cc1	3.53%	–
CCOC(=O)c1c(NC(=O)Cc2coc3ccc(CC)cc23)sc2c1CCC2	2.49%	–
Cc1ccnc(-n2sc3ccccc3c2=O)n1	–	25.1 µM (active)
COc1ccc(CCNC(=O)CCCn2c(=O)c3ccccc3n(Cc3ccc(C)cc3)c2=O)cc1OC	-9.82%	–
Cc1ccc(-c2cnc(NCc3ccc(C(C)C)cc3)n2C)cc1	-12.2%	–
COc1ccccc1N1CCN(c2ncnc3sc(C)c(-c4ccccc4)c23)CC1	9.44%	–
CCOC(=O)NNc1cc(C(F)(F)F)ccn1	-1.56%	–

Compound	max response, negative = inhibition	Potency
O=C(O)c1ccc(Nc2nc(-c3ccccc3)c3cc(Br)ccc3n2)cc1	-8.21%	–
CC(C)(C)c1nnc(NC(=O)C2c3ccccc3Oc3ccccc32)s1	–	35.5 µM (active)
CCOc1ccc(S(=O)(=O)NCCC(=O)NCC2CCCO2)cc1 (stereo unspecified)	-3.32%	–
O=C(Nc1ccccc1Cl)N1CCC(CN2CCCC2)CC1	6.62%	–
Cc1ccn2c(Nc3ccc4c(c3)OCCO4)c(-c3ccc(C)s3)nc2c1	-0.614%	–
C=C(C(C)=O)C(O)c1cccs1 (stereo unspecified)	-7.76%	–
Cc1ccc(Cl)cc1-n1ncc2c(N3CCC(C(N)=O)CC3)ncnc21	-9.07%	–
CC(C)c1ccc(NC(=S)NNc2ccc(Cl)c(C(=O)O)c2)cc1	–	39.8 µM (active)
CCOC(=O)c1c(NC(=O)CSc2nccc(=O)[nH]2)sc(C)c1C	-12.3%	–
COc1cc(C(=O)Nc2ccc(OCc3cc(=O)n4ccc(C)cc4n3)cc2)cc(OC)c1OC	15.3%	–
COc1cc(C(=O)NCc2ccncc2)cc(Br)c1OCc1ccccc1	-8.88%	–
CCc1nnc(NC(=O)C2CCN(C(=O)c3ccccc3C)CC2)s1	0.925%	–
COc1ccc(-c2nc(CN3CCC(C(=O)NCc4ccccc4)CC3)c(C)o2)cc1OC	-18.6%	–
CCOC(=O)/C=C/c1ccc(C(F)(F)F)cc1S(=O)(=O)NC(C)(C)C	–	79.4 µM (active)
C[C@@H]1O[C@@H](OC[C@H]2O[C@@H](Oc3c(-c4cccc(O)c4O)oc4cc(O)cc(O)c4c3=O)[C@H](O)[C@@H](O)[C@@H]2O)[C@H](O)[C@H](O)[C@H]1O	2.29%	–
COc1cccc(C(=O)NCCS(=O)(=O)NCC2CCCO2)c1 (stereo unspecified)	-19.7%	–
CC1(C)OC2CC(=O)OC[C@@]23C1CC(=O)[C@]1(C)C3CC[C@@]2(C)C(c3ccoc3)OC(=O)C3O[C@@]321 (stereo partly specified)	3.74%	–
CC(Sc1nnnn1C)C(=O)NC(=O)NC1CCCCC1 (stereo unspecified)	15%	–
Cc1cnc(CNc2nc(-c3cccnc3)nc3ccccc23)cn1	-20.5%	–

Compound	max response, negative = inhibition	Potency
CCCCS(=O)(=O)c1oc(-c2cccs2)nc1S(=O)(=O)c1ccccc1	–	10 µM (active)
CC1CC(C)CN(c2oc(-c3ccc(OCc4ccc(Cl)cc4)cc3)nc2C#N)C1 (stereo unspecified)	-6.19%	–
Cc1cccc(N2CCN(C(=O)CCn3c(=O)c4cccn4c4cccnc43)CC2C)c1 (stereo unspecified)	-1.09%	–
C=C(C)C1CC=C(CO)CC1 (stereo unspecified)	1.87%	–
NS(=O)(=O)c1ccc(NC(=O)CSc2nnc3c(n2)[nH]c2ccccc23)cc1	5.25%	–
O=C(Nc1ccc2nc(SCCOc3ccccc3Cl)sc2c1)c1ccco1	5.06%	–
COc1ccc(CNc2nc(-c3ccc(Cl)cc3)nn2S(=O)(=O)c2ccc(C)cc2)cc1	-0.454%	–
O=C(Oc1ccccc1C(=S)N1CCCCC1)c1cc([N+](=O)[O-])cc([N+](=O)[O-])c1	–	89.1 µM (active)
CCCCCCCCCc1ccc(OCCOCCOCCOCCOCCOCCOCCOCCOCCO)cc1	1.96%	–
Cc1cccc(C)c1NC(=O)NC1=CCCN1C	8.2%	–
CC(=NNC(=O)c1ccc2nc[nH]c2c1)c1ccc(Br)cc1	-21.3%	–
O=C(c1cccnc1)N(c1cc2sc(=O)oc2c2ccccc12)S(=O)(=O)c1ccccc1	–	25.1 µM (active)
Cc1ccc(Sc2cc(C(=O)c3ccccc3C(=O)O)ccc2[N+](=O)[O-])cc1	-16.9%	–
O=C(CN1CCC(O)(c2ccccc2)CC1)Nc1ccc2c(c1)OCCO2	0.904%	–
CCOc1ccc(-c2n[nH]c3c2C(c2ccccc2OC)N(c2ccc(Br)cc2)C3=O)cc1 (stereo unspecified)	-27%	–
CC(C)c1ccc(C2CC(=O)N3CN(C4CCCCC4)CSC3=C2C#N)cc1 (stereo unspecified)	–	14.1 µM (active)
CCc1ccc(OCCCn2c(CCCNC(=O)C3CCCCC3)nc3ccccc32)cc1	-1.15%	–
CN1CCN(C(=O)c2ccc(-c3ccc(Br)cc3)o2)CC1	-9.02%	–
